This passage reports growth inhibition, inhibition and outcome results from PubChem BioAssay.

Assay [1] can be described thus: antimalarial activity against Dd2 strain (AID 2302;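 active = growth inhibition above 50% at the single 2 µM test dose, taken to imply half-maximal potency below 2 µM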;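 also: 0% = DMSO untreated growth and 100% = chloroquine plus artemisinin killed control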). To be noted: P. falciparum Dd2 in RBCs, LDH growth readout, 72 h; at 2 µM; active compounds read high.
Assay [2] is described as follows: human hepatoma cell viability loss – ATP luminescence, cytotoxicity control for P. falciparum antimalarial project, primary screen (AID 2303;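 active = inhibition above 50%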;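 also: 0% = DMSO wells and 100% = digitonin-killed cells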). The following applies: HepG2 viability, 24-48 h, at 10 µM, active compounds read high.
The target in assay [3] is L-lactate dehydrogenase (Plasmodium falciparum (isolate CDC / Honduras)) (UniProt Q27743). The assay is described as follows: PfLDH activity inhibition – cell lysate, 3D7 strain, counter-screen for P. falciparum growth inhibition project (AID 2304).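 Also: 0% = vehicle and 100% = reference inhibitor.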 The following applies: P. falciparum 3D7 crude extract, LDH APAD/NBT absorbance; at 2 µM; active compounds read high.
Assay [4] in a line: inhibition of 3D7 malaria parasite growth – strain 3D7 (AID 2306).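 Also: 0% = DMSO wells and 100% = chloroquine plus artemisinin control wells.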 The following applies: P. falciparum 3D7 erythrocytic growth, LDH absorbance, 72 h; at 2 µM; active compounds read high.
The target in assay [5] is Calcium-dependent protein kinase 1 (Plasmodium falciparum (isolate 3D7)) (UniProt P62344). The assay is described as follows: PfCDPK1 kinase inhibitors, biochemical, TCAMS library (AID 1159585; cut-off not given, nearly all actives have IC50 up to about 0.98 µM;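 also: inhibitors leave more ATP so luminescence rises with inhibition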). To be noted: recombinant PfCDPK1, Kinase-Glo ATP depletion luminescence.
Assay [6] has as its target Plasmodium falciparum protein kinase 6 (PK6, PF3D7_1337100) (UniProt Q8IDW1). The assay is described as follows: PfPK6 kinase inhibitors, biochemical, TCAMS library (AID 1159586). The following applies: recombinant PfPK6, Kinase-Glo ATP depletion luminescence.
The target in assay [7] is Protein kinase 7 (PK7), Plasmodium falciparum 3D7 (PF3D7_0213400) (UniProt Q7YTF7). The assay is described as follows: inhibition of Plasmodium PK7 catalytic activity – biochemical, TCAMS antimalarial set, Kinase-Glo luminescence (AID 1159587). The following applies: recombinant PfPK7, Kinase-Glo ATP depletion luminescence.
Assay [8] addresses Calcium-dependent protein kinase 4 (Plasmodium falciparum (isolate 3D7)) (UniProt Q8IBS5). The experiment in a line: PfCDPK4 kinase inhibitors, biochemical, TCAMS library (AID 1159588; cut-off not given, nearly all actives have IC50 up to about 0.91 µM). To be noted: recombinant PfCDPK4, Kinase-Glo ATP depletion luminescence.

SMILES strings stand for the structures. A number with no mark means an inactive call. For some assays here: Potency and affinity values are given separately. Active and inactive are the calls of the source. Unless noted, no rule for the calls is given here.

Chain of Calcium-dependent protein kinase 4 (Plasmodium falciparum (isolate 3D7)) (Q8IBS5 whole entry, looked up): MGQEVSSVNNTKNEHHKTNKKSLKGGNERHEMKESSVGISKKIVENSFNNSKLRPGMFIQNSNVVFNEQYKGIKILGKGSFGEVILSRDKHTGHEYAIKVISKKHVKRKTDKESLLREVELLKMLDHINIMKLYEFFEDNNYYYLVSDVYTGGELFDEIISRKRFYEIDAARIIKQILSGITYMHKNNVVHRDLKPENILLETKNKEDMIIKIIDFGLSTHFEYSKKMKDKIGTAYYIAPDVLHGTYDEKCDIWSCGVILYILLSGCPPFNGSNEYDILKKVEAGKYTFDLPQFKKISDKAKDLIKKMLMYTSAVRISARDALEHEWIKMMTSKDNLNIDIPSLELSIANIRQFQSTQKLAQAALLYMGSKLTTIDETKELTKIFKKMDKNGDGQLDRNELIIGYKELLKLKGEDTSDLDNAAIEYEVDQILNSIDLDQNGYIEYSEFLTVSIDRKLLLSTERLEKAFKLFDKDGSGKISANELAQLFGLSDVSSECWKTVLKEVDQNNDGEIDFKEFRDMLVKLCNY
Chain of L-lactate dehydrogenase (Plasmodium falciparum (isolate CDC / Honduras)) (Q27743 whole entry, looked up): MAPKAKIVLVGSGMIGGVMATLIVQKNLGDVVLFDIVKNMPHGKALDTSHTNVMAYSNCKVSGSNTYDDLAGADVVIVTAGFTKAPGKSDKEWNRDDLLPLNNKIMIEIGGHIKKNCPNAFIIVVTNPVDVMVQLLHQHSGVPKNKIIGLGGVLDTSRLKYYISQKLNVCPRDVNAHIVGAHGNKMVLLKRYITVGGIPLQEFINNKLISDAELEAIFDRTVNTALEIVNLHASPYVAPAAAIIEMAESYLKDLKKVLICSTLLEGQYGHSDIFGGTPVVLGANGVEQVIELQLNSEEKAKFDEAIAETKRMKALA
Chain of Plasmodium falciparum protein kinase 6 (PK6, PF3D7_1337100) (Q8IDW1 1-305): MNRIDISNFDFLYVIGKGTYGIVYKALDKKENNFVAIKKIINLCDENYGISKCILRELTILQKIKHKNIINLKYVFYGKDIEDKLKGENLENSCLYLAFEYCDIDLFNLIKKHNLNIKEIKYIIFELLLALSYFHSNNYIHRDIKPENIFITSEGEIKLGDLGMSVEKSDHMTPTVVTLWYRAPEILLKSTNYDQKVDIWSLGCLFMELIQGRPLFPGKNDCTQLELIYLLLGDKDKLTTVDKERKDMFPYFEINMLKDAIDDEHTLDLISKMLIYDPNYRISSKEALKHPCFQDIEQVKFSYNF
Chain of Calcium-dependent protein kinase 1 (Plasmodium falciparum (isolate 3D7)) (P62344 whole entry, looked up): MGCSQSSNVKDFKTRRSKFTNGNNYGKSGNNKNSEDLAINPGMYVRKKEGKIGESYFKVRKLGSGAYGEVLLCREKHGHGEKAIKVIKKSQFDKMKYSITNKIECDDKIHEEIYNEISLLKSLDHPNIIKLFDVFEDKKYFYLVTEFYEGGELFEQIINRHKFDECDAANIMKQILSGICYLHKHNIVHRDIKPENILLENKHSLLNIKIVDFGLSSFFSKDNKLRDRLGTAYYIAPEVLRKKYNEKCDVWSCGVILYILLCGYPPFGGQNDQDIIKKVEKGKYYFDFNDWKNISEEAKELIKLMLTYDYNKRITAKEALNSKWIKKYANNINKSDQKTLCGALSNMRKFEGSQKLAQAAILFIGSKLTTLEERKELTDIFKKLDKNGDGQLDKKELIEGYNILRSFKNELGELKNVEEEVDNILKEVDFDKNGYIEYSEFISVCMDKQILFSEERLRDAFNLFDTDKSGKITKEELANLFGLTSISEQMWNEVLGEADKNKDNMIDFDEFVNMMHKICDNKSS
Chain of Protein kinase 7 (PK7), Plasmodium falciparum 3D7 (PF3D7_0213400) (Q7YTF7 1-343): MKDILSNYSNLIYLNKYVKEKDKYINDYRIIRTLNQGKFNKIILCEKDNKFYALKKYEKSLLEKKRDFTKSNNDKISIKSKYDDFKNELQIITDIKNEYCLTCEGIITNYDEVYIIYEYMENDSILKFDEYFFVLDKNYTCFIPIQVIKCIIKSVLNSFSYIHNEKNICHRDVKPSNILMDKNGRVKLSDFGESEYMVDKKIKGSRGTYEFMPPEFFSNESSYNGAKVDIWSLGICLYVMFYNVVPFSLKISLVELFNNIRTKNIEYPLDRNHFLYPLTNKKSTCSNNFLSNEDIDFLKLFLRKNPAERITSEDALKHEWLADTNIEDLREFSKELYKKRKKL

Regarding `Cc1cccc2[nH]c(-c3cccc(-c4ccc(CNCc5cccc(N)c5)cc4)c3)nc12`, the growth inhibition was 93% (active) in assay [1] and 101% (active) in assay [4]. The inhibition is 19% in assay [2] and -3% in assay [3]. Moreover, the result in assay [5], in assay [6], in assay [7] and in assay [8] was inactive.
As to `CCCCCCN1CCCN(Cc2ccc(C(=O)Nc3ccc(C(C)(C)C)cc3)cc2)CC1`, the growth inhibition in assay [1] is 32%; in assay [4], 100% (active). Moreover, the inhibition in assay [2] was 53% (active); in assay [3], -3%. Further, the result in assay [5], in assay [6], in assay [7] and in assay [8] was inactive.
As to `O=C(/C=C/c1ccc(Cl)c(Cl)c1)NCCCCCN1CCCN(C(=S)Nc2ccc(Cl)cc2)CC1`, the growth inhibition in assay [1] was 10%; in assay [4] it was 86% (active). Moreover, the figures for the inhibition in assay [2] and in assay [3] were 7% and -3%, respectively. Further, the result in assay [5], in assay [6], in assay [7] and in assay [8] was inactive.
In the case of `N#Cc1ccc(CN2CCCN(c3ccc(NC(=O)c4ccc(F)cc4)cc3)CC2)cc1`, the growth inhibition in assay [1] is 61% (active); in assay [4] it was 90% (active). In addition, the inhibition in assay [2] is 12%; in assay [3], -2%. For the same compound, the outcome in assay [5], in assay [6], in assay [7] and in assay [8] was inactive.
In the case of `O=C(Nc1cccc(CN2CCCN(Cc3ncc[nH]3)CC2)c1)c1ccc(-c2ccccc2)cc1`, the values for the growth inhibition in assay [1] and in assay [4] were 56% (active) and 101% (active), respectively. In addition, the inhibition in assay [2] was 23%; in assay [3], -5%. Also, the result in assay [5], in assay [6], in assay [7] and in assay [8] was inactive.
Take `CCN1CCN(c2ccc(Nc3ccnc4ccc(Br)cc34)cc2)CC1`: the results for the growth inhibition in assay [1] and in assay [4] were 86% (active) and 98% (active), respectively. In addition, the results for the inhibition in assay [2] and in assay [3] were 37% and 2%, respectively. In addition, the outcome in assay [5], in assay [6], in assay [7] and in assay [8] was inactive.
Consider `CC(C)C[C@H](NC(=O)c1ccc(OCCN2CCOCC2)cc1)C(=O)N[C@H](/C=N/NC(=O)OC(C)(C)C)CCc1ccccc1`, for which the growth inhibition is 87% (active) in assay [1] and 96% (active) in assay [4]. Also, the inhibition in assay [2] was 8%; in assay [3] it was -4%. Moreover, the outcome in assay [5], in assay [6], in assay [7] and in assay [8] was inactive.
`CC(C)(CNC(=O)/C=C/c1ccc(Cl)c(Cl)c1)CNc1cc(=O)c2ccccc2[nH]1`: the values for the growth inhibition in assay [1] and in assay [4] were 29% and 96% (active), respectively. Moreover, the inhibition is -4% in assay [2] and 0% in assay [3]. In addition, the result in assay [5], in assay [6], in assay [7] and in assay [8] was inactive.
`O=C(C=Cc1ccc(Cl)c(Cl)c1)NCCCCCN1CCCC(CCCNC(=O)c2sc3ccccc3c2Cl)C1` (configuration not stated): the growth inhibition in assay [1] was 32%; in assay [4], 88% (active). Also, the results for the inhibition in assay [2] and in assay [3] were 82% (active) and -3%, respectively. For the same compound, the outcome in assay [5], in assay [6], in assay [7] and in assay [8] was inactive.
For the compound `COc1ccc(-c2cccc(NC(=O)c3ccc(Cl)cc3)c2)cc1CN1CCNCC1`, the growth inhibition in assay [1] was 22%; in assay [4], 96% (active). The inhibition is 52% (active) in assay [2] and -3% in assay [3]. The result in assay [5], in assay [6], in assay [7] and in assay [8] was inactive.
For the compound `Nc1ccc(-c2cnc3[nH]cc(-c4ccc(C(=O)O)cc4)c3c2)cn1`, the growth inhibition in assay [1] is 99% (active); in assay [4], 97% (active). The inhibition was 48% in assay [2] and 1% in assay [3]. For the same compound, the result in assay [5], in assay [6], in assay [7] and in assay [8] was inactive.
Consider `COc1ccc(CNCc2ccccc2)cc1-c1ccc(S(=O)(=O)NCCN2CCCC2)s1`, for which the growth inhibition in assay [1] is 62% (active); in assay [4], 101% (active). Moreover, the inhibition in assay [2] is 32%; in assay [3] it was 0%. Further, the outcome in assay [5], in assay [6], in assay [7] and in assay [8] was inactive.
As for `O=C(Nc1cccc(Oc2ccccc2)c1)N[C@H]1CCN(Cc2ccc(OCCCN3CCCCC3)cc2)C1`, the growth inhibition in assay [1] is 70% (active); in assay [4], 101% (active). Further, the inhibition was 94% (active) in assay [2] and -2% in assay [3]. The outcome in assay [5], in assay [6], in assay [7] and in assay [8] was inactive.
On to `Cc1ccccc1C1CCN(C2CCC(NC(=O)/C=C/c3c[nH]c4ccccc34)CC2)CC1` (configuration not stated), for which the growth inhibition in assay [1] was 51% (active); in assay [4], 100% (active). Further, the inhibition was 30% in assay [2] and 2% in assay [3]. Also, the result in assay [5], in assay [6], in assay [7] and in assay [8] was inactive.
As for `O=C(/C=C/c1ccc(Cl)c(Cl)c1)NCCCCCCN1CCN(C(=O)Nc2ccc(Cl)c(Cl)c2)CC1`, the growth inhibition in assay [1] was 0%; in assay [4], 88% (active). The inhibition in assay [2] was 23%; in assay [3], -1%. Further, the outcome in assay [5], in assay [6], in assay [7] and in assay [8] was inactive.
On to `CCC(C)Oc1ccc(CCCON2C(N)=NC(N)=NC2(C)C)cc1` (configuration not stated), for which the growth inhibition in assay [1] is 95% (active); in assay [4], 92% (active). The inhibition was 65% (active) in assay [2] and -8% in assay [3]. The result in assay [5], in assay [6], in assay [7] and in assay [8] was inactive.
As for `CC(C)CCN1CCC(Oc2ccc(NC(=O)c3ccc4ncccc4c3)cc2Cl)C1` (configuration not stated), the growth inhibition in assay [1] is 14%; in assay [4], 95% (active). In addition, the values for the inhibition in assay [2] and in assay [3] were 33% and -4%, respectively. For the same compound, the outcome in assay [5], in assay [6], in assay [7] and in assay [8] was inactive.
Turning to `CCc1ccc(CN2CCC(CNC(=O)c3cc(-c4cccc(C(F)(F)F)c4)cs3)C2)cc1` (configuration not stated), the figures for the growth inhibition in assay [1] and in assay [4] were 48% and 97% (active), respectively. The inhibition is 45% in assay [2] and 2% in assay [3]. Besides, the result in assay [5], in assay [6], in assay [7] and in assay [8] was inactive.
In the case of `Oc1cccc(CNCCCN(Cc2ccccc2)c2ccccc2)c1`, the growth inhibition is 97% (active) in assay [1] and 99% (active) in assay [4]. For the same compound, the inhibition in assay [2] was 7%; in assay [3], -6%. The result in assay [5], in assay [6], in assay [7] and in assay [8] was inactive.
